Laboratory results as given in PubChem BioAssay (Tox21).
Where “and” joins values, the source holds several entries; their conditions need not be identical. Equal entries are not always repeated. Results filed as inconclusive are left out. Unmarked numbers belong to inactive results. Calls of active or inactive are those of the source. Calls follow the shape of the dose curve; as a rule, active = well fitted activation curve with a large enough effect in the repeat runs; inconclusive = weak or mixed curves; inactive = flat fitted curve, though single readings scatter.

Assay: A CellTox Green Cytotoxicity Assay to monitor cytotoxicity in HepG2 cells - 24 hour (AID 1224878); also: nearly all actives have a fitted effect of over 45% in size
Settings: CellTox Green fluorescence; series mostly up to 76.8 µM; cytotoxicity: at the top concentration
Text: National Center for Advancing Translational Sciences [NCATS]
NIH Chemical Genomics Center [NCGC]
U.S. Environmental Protection Agency [EPA]
National Institutes of Environmental Health Sciences [NIEHS]
National Toxicology Program [NTP]
Cell-based models are critical for drug discovery. Determining the natural cytotoxic effects resulting from test compounds is an essential research activity. A CellTox Green Cytotoxicity Assay to monitor cytotoxicity in real time of continues cell culture during 40 hours of the compound treatment was used to screen Tox21 10K library compounds in HepG2 cells. CellTox Green Cytotoxicity Assay is a nonlytic, homogeneous, biofluorescent method to measure cytotoxicity in cell culture after experimental manipulation. The assay system uses a proprietary asymmetric cyanine dye that is excluded from viable cells but preferentially stains the dead cell's DNA. […] Viable cells produce no appreciable increases in fluorescence. Therefore, the fluorescence signal produced by the binding interaction with dead cell DNA is proportional to cytotoxicity.
The mixture of HepG2 cell suspension and reagents were dispensed at 600cells/6 ul/well in 1536-well tissue culture treated black solid bottom plates using a Multidrop dispenser. After the assay plates were incubated at a 37 C/5% CO2 incubator for 5 hours, 23 nL of compounds dissolved in DMSO, positive and negative controls was transferred to the assay plate by a pintool work station. The plates were incubated at 37 C for 40 hours. The fluorescence intensity were measured at 0h, 8h, 16h, 24h, 32h and 40h time points using ViewLux plate reader during compound treatment.
% is scaled to controls: 0 for no effect and ±100 for the full control effect; potency is read from the fitted curve at half-maximal effect.

First: CC/C=C1/OC(=O)c2ccccc21
Second: CN1C(=O)c2ccccc2C1=O
The “cytotoxicity” value of the first is higher: 1.91% for the first, -5.24% for the second.

Compared with `CC(CCC(=O)O)C(=O)O` (stereo not given), `O=C(O)C[C@H](NC(=O)OCc1ccccc1)C(=O)O` is lower in “cytotoxicity” value: 4% for the first, -3.25% for the second.

Going from `CCC(=O)OC` to `CCOC(C)=O`, the “cytotoxicity” value falls from 4.99% to -16.3%.

Going from `O=C=Nc1ccc(Cl)c(Cl)c1` to `O=c1[nH]c2ccc(Cl)cc2o1`, the “cytotoxicity” value falls from -1.37% to -14.1%.

Going from `C=COCC(C)C` to `C=CC(C)(CCC=C(C)C)OC(=O)CC(C)C` (stereo not given), the “cytotoxicity” value falls from 0.519% to -0.34%.

First: CCCCCCCCCCC(=O)O
Second: C/C=C\C/C=C/CCCCCCCCOC(C)=O
The “cytotoxicity” value of the first is higher: 15.1% for the first, 0.199% for the second.

First: COc1ccccc1NC(=O)c1cc2ccccc2cc1O
Second: O=[N+]([O-])c1ccc(Nc2ccc(Nc3ccccc3)c(S(=O)(=O)O)c2)c([N+](=O)[O-])c1
The “cytotoxicity” value of the first is higher: 19% for the first, -5.47% for the second.

Going from `CCC(C)(C)OC` to `CCC(=O)C1CC(C(C)C)CC=C1C` (stereo not given), the “cytotoxicity” value rises from -5.02% to -0.174%.

Compared with `O=[N+]([O-])c1ccc(O/N=C/c2cc(Br)c(O)c(Br)c2)c([N+](=O)[O-])c1`, `C=C1C[C@@]23CC[C@H]4[C@@](C)(CCC[C@@]4(C)C(=O)O[C@@H]4O[C@H](CO)[C@@H](O)[C@H](O)[C@H]4O)[C@@H]2CC[C@]1(O[C@@H]1O[C@H](CO)[C@@H](O)[C@H](O[C@@H]2O[C@H](CO)[C@@H](O)[C@H](O)[C@H]2O)[C@H]1O[C@@H]1O[C@H](CO)[C@@H](O)[C@H](O)[C@H]1O)C3` is lower in “cytotoxicity” value: 10.1% for the first, -0.157% for the second.

First: C=C1CCC2CC1C2(C)C (stereo not given)
Second: NCCNCCO
The “cytotoxicity” value of the first is lower: 0.109% for the first, 10.7% for the second.

In the case of `OCCN1CCN(CCCN2c3ccccc3Sc3ccc(Cl)cc32)CC1`, the Potency is reported as 15.1 µM (active).
In the case of `COc1cc(C(=O)NC2CCN(C)CC2)ccc1Nc1ncc2c(n1)N(C1CCCC1)CC(F)(F)C(=O)N2C`, the Potency is reported as 40 µM (active).
For `CCCCCCCCCCCCCCN(CCO)CCO`, the Potency was 24.5 µM (active).
For `C[C@]12CC[C@@H]3c4ccc(O)cc4CC[C@H]3[C@@H]1CC[C@@H]2OC(=O)CCC1CCCC1`, the Potency was 49 µM (active) and 23.9 µM (active).

Going from `Oc1c(I)cc(I)c2cccnc12` to `Cc1cc(O)c(C)c(C)c1O`, the “cytotoxicity” value falls from 0.108% [at 35.3 µM] to -3.07% [at 35.3 µM].

Compared with `CC(C)=CCC/C(C)=C/CC/C(C)=C/C(=O)OCC(=O)[C@@]1(O)CC[C@H]2[C@@H]3CCC4=CC(=O)C=C[C@]4(C)[C@H]3[C@@H](O)C[C@@]21C`, `O=C(/C=C/c1ccc(O)c(O)c1)O[C@@H]1C[C@@](OC(=O)/C=C/c2ccc(O)c(O)c2)(C(=O)O)C[C@@H](O)[C@@H]1O` is higher in “cytotoxicity” value: -44.4% [at 35.3 µM] for the first, -0.304% [at 35.3 µM] for the second.

Compared with `C[C@]1(Cn2ccnn2)[C@H](C(=O)O)N2C(=O)C[C@H]2S1(=O)=O`, `CC1(C)[C@H](C(=O)O)N2C(=O)C[C@H]2S1(=O)=O` is lower in “cytotoxicity” value: 0.873% [at 35.3 µM] for the first, -22.5% [at 35.3 µM] for the second.

Compared with `CCOC(=O)c1ccc(OCCN2C[C@H](O)[C@@H](O)[C@H](O)[C@H]2CO)cc1`, `O=C(O)c1ccc(OCCCOc2ccc(C(=O)O)cc2)cc1` is lower in “cytotoxicity” value: -0.31% [at 35.3 µM] for the first, -0.499% [at 35.3 µM] for the second.

First: Clc1ccc(Nc2nnc(Cc3ccncc3)c3ccccc23)cc1
Second: COC(=O)C1=C(C)NC(C)=C(C(=O)O[C@@H]2CCCN(Cc3ccccc3)C2)[C@@H]1c1cccc([N+](=O)[O-])c1
The “cytotoxicity” value of the first is lower: -0.951% [at 35.3 µM] for the first, 1.02% [at 35.3 µM] for the second.

First: CN1CCCN=C1COC(=O)C(O)(c1ccccc1)C1CCCCC1 (stereo not given)
Second: CC1(C)S[C@@H]2[C@H](NC(=O)C(c3ccccc3)S(=O)(=O)O)C(=O)N2[C@H]1C(=O)O (stereo not given in full)
The “cytotoxicity” value of the first is higher: 2.84% [at 35.3 µM] for the first, -12.6% [at 35.3 µM] for the second.

Compared with `CC[N+](CC)(CCNC(=O)C(=O)NCC[N+](CC)(CC)Cc1ccccc1Cl)Cc1ccccc1Cl`, `CCCCOc1ccc(OCCCN2CCOCC2)cc1` is lower in “cytotoxicity” value: 0.0836% [at 35.3 µM] for the first, -5.43% [at 35.3 µM] for the second.

Compared with `CO[C@]1(NC(=O)CSC(F)F)C(=O)N2C(C(=O)O)=C(CSc3nnnn3CCO)CO[C@H]21`, `O[C@@H]1CO[C@H]2[C@@H]1OC[C@@H]2O` is higher in “cytotoxicity” value: -11.1% [at 35.3 µM] for the first, 1.41% [at 35.3 µM] for the second.
